Experimental data published in PubChem BioAssay AID1159580 (chemical genetic matrix, 2015).
Among all 5,500 compounds or so, about 2,000 (36%) were called active. Inconclusive results (about 18%) are left out. No stated cut-off is given here; in the data, active means normalized growth mostly below about 0.91 (no sharp cut-off); inconclusive means no clear call, values can overlap the other calls; inactive means mostly above about 0.92. The list shows a part of the results.

Assay: chemical genetic growth profiling, strain panel (AID 1159580);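 further: tested at 20 µM; growth read once vehicle control cultures reached saturation at 30 °C; 1 = growth at the plate median or of vehicle wells; lower values mean less growth of the strain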
Conditions: growth OD

Measured: normalized growth

O=S(=O)(O)CCS
active: S. cerevisiae deletion strains, locus YOR083W, strain WHI5, active compounds read low 0.888
inactive: S. cerevisiae deletion strains, locus YKL009W, strain mrt4, active compounds read low 1.02 | S. cerevisiae deletion strains, locus YKL068W, active compounds read low 0.993 | S. cerevisiae deletion strains, locus YKL085W, strain MDH1 (second series), active compounds read low 0.99 | S. cerevisiae deletion strains, locus YKL085W, strain MDH1, active compounds read low 0.99 | S. cerevisiae deletion strains, locus YKL160W, strain elf1, active compounds read low 0.941 | S. cerevisiae deletion strains, locus YKL190W, strain CNB1, active compounds read low 1.01 | S. cerevisiae deletion strains, locus YKR001C, strain vps1, active compounds read low 1.02 | S. cerevisiae deletion strains, locus YKR026C, strain gcn3, active compounds read low 0.996 | S. cerevisiae deletion strains, locus YKR091W, strain srl3, active compounds read low 0.98 | S. cerevisiae deletion strains, locus YLL001W, strain dnm1, active compounds read low 1 | S. cerevisiae deletion strains, locus YLL026W, active compounds read low 1.01 | S. cerevisiae deletion strains, locus YLL041C, strain sdh2, active compounds read low 1 | S. cerevisiae deletion strains, locus YLR027C, strain aat2, active compounds read low 0.997 | S. cerevisiae deletion strains, locus YLR039C, strain RIC1, active compounds read low 1.03 | S. cerevisiae deletion strains, locus YLR058C, strain SHM2, active compounds read low 1.02 | S. cerevisiae deletion strains, locus YLR102C, strain apc9, active compounds read low 0.992 | S. cerevisiae deletion strains, locus YLR113W, strain HOG1, active compounds read low 0.956 | S. cerevisiae deletion strains, locus YLR221C, strain rsa3, active compounds read low 1.03 | S. cerevisiae deletion strains, locus YLR258W, strain gsy2, active compounds read low 1 | S. cerevisiae deletion strains, locus YLR262C, strain YPT6 (second series), active compounds read low 1.01 | S. cerevisiae deletion strains, locus YLR262C, strain YPT6, active compounds read low 1.05 | S. cerevisiae deletion strains, locus YLR268W, strain sec22, active compounds read low 0.993 | S. cerevisiae deletion strains, locus YLR320W, strain mms22, active compounds read low 0.979 | S. cerevisiae deletion strains, locus YLR330W, strain CHS5, active compounds read low 1.02 | S. cerevisiae deletion strains, locus YLR342W, strain FKS1 (second series), active compounds read low 0.989 | S. cerevisiae deletion strains, locus YLR342W, strain FKS1, active compounds read low 0.965 | S. cerevisiae deletion strains, locus YLR357W, strain rsc2, active compounds read low 0.912 | S. cerevisiae deletion strains, locus YLR370C, strain arc18, active compounds read low 0.98 | S. cerevisiae deletion strains, locus YLR371W, strain rom2, active compounds read low 0.996 | S. cerevisiae deletion strains, locus YLR384C, strain iki3, active compounds read low 0.97 | S. cerevisiae deletion strains, locus YLR418C, strain cdc73, active compounds read low 0.976 | S. cerevisiae deletion strains, locus YML016C, strain PPZ1, active compounds read low 1.01 | S. cerevisiae deletion strains, locus YML032C, strain rad52, active compounds read low 0.992 | S. cerevisiae deletion strains, locus YML120C, strain ndi1, active compounds read low 0.993 | S. cerevisiae deletion strains, locus YML124C, strain tub3, active compounds read low 0.994 | S. cerevisiae deletion strains, locus YMR058W, strain fet3, active compounds read low 1.01 | S. cerevisiae deletion strains, locus YMR078C, strain ctf18, active compounds read low 0.991 | S. cerevisiae deletion strains, locus YMR125W, strain sto1, active compounds read low 0.961 | S. cerevisiae deletion strains, locus YMR129W, active compounds read low 0.988 | S. cerevisiae deletion strains, locus YMR205C, strain PFK2, active compounds read low 1.01 | S. cerevisiae deletion strains, locus YMR223W, strain ubp8, active compounds read low 0.987 | S. cerevisiae deletion strains, locus YMR231W, strain pep5, active compounds read low 0.978 | S. cerevisiae deletion strains, locus YMR307W, strain GAS1, active compounds read low 1 | S. cerevisiae deletion strains, locus YNL067W, strain RPL9B, active compounds read low 1.03 | S. cerevisiae deletion strains, locus YNL071W, strain lat1, active compounds read low 0.996 | S. cerevisiae deletion strains, locus YNL153C, strain GIM3, active compounds read low 1.04 | S. cerevisiae deletion strains, locus YNL183C, strain NPR1, active compounds read low 0.933 | S. cerevisiae deletion strains, locus YNL209W, strain ssb2, active compounds read low 0.981 | S. cerevisiae deletion strains, locus YNL233W, strain BNI4, active compounds read low 1.02 | S. cerevisiae deletion strains, locus YNL248C, strain rpa49, active compounds read low 0.947 | S. cerevisiae deletion strains, locus YNL250W, strain rad50, active compounds read low 0.987 | S. cerevisiae deletion strains, locus YNL271C, strain bni1, active compounds read low 0.981 | S. cerevisiae deletion strains, locus YNL298W, strain CLA4, active compounds read low 0.982 | S. cerevisiae deletion strains, locus YNL307C, strain MCK1, active compounds read low 0.984 | S. cerevisiae deletion strains, locus YNL322C, strain KRE1 (second series), active compounds read low 0.967 | S. cerevisiae deletion strains, locus YNL322C, strain KRE1, active compounds read low 1.01 | S. cerevisiae deletion strains, locus YNR049C, strain mso1, active compounds read low 0.964 | S. cerevisiae deletion strains, locus YNR052C, strain pop2, active compounds read low 0.995 | S. cerevisiae deletion strains, locus YOL006C, strain TOP1, active compounds read low 1.07 | S. cerevisiae deletion strains, locus YOL012C, strain htz1 1.22 | S. cerevisiae deletion strains, locus YOL147C, strain pex11, active compounds read low 0.989 | S. cerevisiae deletion strains, locus YOR001W, strain rrp6, active compounds read low 0.996 | S. cerevisiae deletion strains, locus YOR061W, strain CKA2, active compounds read low 1.02 | S. cerevisiae deletion strains, locus YOR069W, strain VPS5, active compounds read low 1.01 | S. cerevisiae deletion strains, locus YOR070C, strain gyp1, active compounds read low 0.988 | S. cerevisiae deletion strains, locus YOR080W, strain dia2, active compounds read low 0.964 | S. cerevisiae deletion strains, locus YOR106W, strain vam3, active compounds read low 0.982 | S. cerevisiae deletion strains, locus YOR136W, strain idh2, active compounds read low 0.994 | S. cerevisiae deletion strains, locus YOR144C, strain elg1, active compounds read low 0.993 | S. cerevisiae deletion strains, locus YOR184W, strain ser1, active compounds read low 0.983 | S. cerevisiae deletion strains, locus YOR231W, strain MKK1, active compounds read low 0.974 | S. cerevisiae deletion strains, locus YOR265W, strain rbl2, active compounds read low 0.999 | S. cerevisiae deletion strains, locus YOR270C, strain vph1, active compounds read low 0.939 | S. cerevisiae deletion strains, locus YOR290C, strain snf2, active compounds read low 0.974 | S. cerevisiae deletion strains, locus YOR316C, strain cot1, active compounds read low 0.988 | S. cerevisiae deletion strains, locus YPL051W, strain arl3, active compounds read low 0.991 | S. cerevisiae deletion strains, locus YPL055C, strain LGE1, active compounds read low 1.07 | S. cerevisiae deletion strains, locus YPL078C, strain atp4, active compounds read low 0.969 | S. cerevisiae deletion strains, locus YPL106C, strain sse1, active compounds read low 0.96 | S. cerevisiae deletion strains, locus YPL240C, strain hsp82, active compounds read low 0.994 | S. cerevisiae deletion strains, locus YPL241C, strain CIN2, active compounds read low 1.01 | S. cerevisiae deletion strains, locus YPL256C, strain CLN2, active compounds read low 0.997 | S. cerevisiae deletion strains, locus YPR119W, strain clb2, active compounds read low 0.99 | S. cerevisiae deletion strains, locus YPR141C, strain kar3, active compounds read low 0.987 | S. cerevisiae deletion strains, locus YPR163C, strain tif3, active compounds read low 0.99 | S. cerevisiae deletion strains, locus YPR167C, strain met16, active compounds read low 0.98 | S. cerevisiae deletion strains, strain wtn01, active compounds read low 0.981 | S. cerevisiae strains, strain wild type, active compounds read low 1.01
